# Among all 94,000 compounds or so, about 20 (0.02%) were called active. About 1% were inconclusive and are not listed. The call rests on the fitted dose curve; in most records, active means well fitted activation curve with a large enough effect; inconclusive means small, poorly fitted or top-dose-only effect; inactive means flat fitted curve, though single readings scatter. Not all results are given here.
# Test: qHTS of alpha-syn Inhibitors: NCGC Sytravon Library Screen
# Settings: S. cerevisiae alpha-synuclein toxicity rescue, BacTiter-Glo growth, 24 h; series mostly up to 46.1 µM
# Description: The goal of this project is to identify new chemical probes capable of reversing the toxicity associated with the Parkinson disease-related protein, alpha-synuclein. Compounds will be selected on their ability to restore growth in yeast cells expressing toxic levels of alpha-synuclein. These compounds will provide a complementary approach to deciphering the tangled mechanisms of toxicity and protection that we have uncovered through genome-wide genetic screens and are beginning to uncover in a large-scale proteomics analysis with mass spectroscopy. To this end, a miniaturized assay was developed to be screened against the Molecular Libraries Small Molecule Repository (MLSMR) to discover alpha-synuclein inhibitors. […] The phenotype of interest will be that of an Activator and this screen is run against the NCGC Sytravon Library collection. NIH Chemical Genomics Center [NCGC] NIH Molecular Libraries Probe Centers Network [MLPCN] MLPCN Grant: NS060957 Assay Submitter (PI): Susan Lindquist, Whitehead Institute/MIT
# Dispense 2.5 microL yeast galactose medium per 1536-well plate, pin compound, dispense 2.5 microL alpha-synuclein expressing yeast in galactose medium at OD600=0.02 (pregrown in raffinose medium to mid-log phase) per well, incubate for 24 hr at 30 deg C, and cell growth will be measured using 5 microL of Bactiter/Glo reagent to entire plate and read using Luminescence Protocol in ViewLux.
row,Structure (SMILES),outcome
1,COc1cc(CNC2CCCC2)c(Br)cc1OCc1ccccc1,inactive
2,Cc1ccc(C(=O)N[C@H](C(=O)N2CCN(c3ncccn3)CC2)C(C)C)cc1,inactive
3,Cc1nnc(SC(C(=O)c2ccccc2)c2ccccc2)[nH]c1=O (configuration not stated),inactive
4,CCOC(=O)C1=C(CC)OC(N)=C(C#N)C1c1ccc(F)cc1F (configuration not stated),inactive
5,COc1ccc(NC(=O)C2=C(C)NC(=O)NC2c2ccccc2[N+](=O)[O-])cc1 (configuration not stated),inactive
6,NC(=O)CCN1CCN(S(=O)(=O)/C=C/c2ccccc2)CC1,inactive
7,COc1ccccc1N1CCN(CC(=O)NCCc2ccc(S(N)(=O)=O)cc2)CC1,inactive
8,O=C(O)Cc1csc(-c2cccc(Oc3ccccc3)c2)n1,inactive
9,O=C(CN1CCCCCC1)NCCN1C(=O)S/C(=C\c2ccccc2Cl)C1=O,inactive
10,CCOC(=O)c1cnn2c(SC)ncnc12,inactive
11,CCCCN1C(=O)C(CC(=O)NCc2cccs2)CC(C(=O)N2CCOCC2)=C1C (configuration not stated),inactive
12,OCCC#Cc1ccc(CN2CCN(Cc3ccsc3)C(CCO)C2)cc1 (configuration not stated),inactive
13,CCC(CC)C(=O)Nc1c2c(nn1-c1ccc(C)cc1)CS(=O)(=O)C2,inactive
14,Cc1cccc(NC(=O)CCn2c(=O)oc3ccccc32)c1,inactive
15,CCCCN(C(=O)CSCc1ccc(C)cc1)c1c(N)n(Cc2ccccc2)c(=O)[nH]c1=O,inactive
16,O=C(CN1CCCSc2ccccc21)N1CCN(S(=O)(=O)c2ccccc2)CC1,inactive
17,O=C(C1CCCO1)N1CCN(C(=O)C23CC4CC(CC(C4)C2)C3)CC1 (configuration not stated),inactive
18,CCOC(=O)C(C(=O)c1ccccc1)C(c1ccccc1)c1nccc2ccccc12 (configuration not stated),inactive
19,COc1cccc(N2CC(C(=O)NCc3n[nH]c(=O)c4ccccc34)CC2=O)c1 (configuration not stated),inactive
20,CCCCS(=O)c1snnc1C (configuration not stated),inactive
21,Cc1ccc(NC(=O)NC(=O)N(C2CCCCC2)S(=O)(=O)c2ccccc2)cc1,inactive
22,O=C(Nc1ccccc1C(=O)N1CCOCC1)c1ccc(CSc2ccccc2)cc1,inactive
23,CCN(CC)C(=O)C1=C(C)N(Cc2ccc(OC)cc2)C(=O)C(CC(=O)NCCCCc2ccccc2)C1 (configuration not stated),inactive

row,Structure (SMILES),outcome
1,CN(C)CCOCCOc1ccc(Cl)c2ccccc12,inactive
2,O=C(Nc1cccc([N+](=O)[O-])c1)Nc1ccc(Cl)cn1,inactive
3,O=C(NCC(F)(F)F)c1ccc(S(=O)(=O)NCCc2ccc3c(c2)OCCO3)cc1,inactive
4,CC(=O)c1cnc(SCC(=O)O)nc1C,inactive
5,CN(C(=O)COC(=O)c1ccc(Br)o1)c1c(N)n(Cc2ccccc2)c(=O)[nH]c1=O,inactive
6,COc1ccc(CNC(=O)C2CCN(S(=O)(=O)c3ccc(SC)cc3)CC2)cc1,inactive
7,CCOC(=O)c1sc(NC(=O)c2sc(C)nc2C)nc1C,inactive
8,CCN(CC(=O)NCCc1ccccc1)S(=O)(=O)c1ccccc1,inactive
9,CCc1ccccc1OCC(=O)Nc1ccc2c(c1)OCCO2,inactive
10,CCN(CC)CCn1c2c(c(SCC(=O)Nc3ccc(C(C)C)cc3)nc1=O)CCC2,inactive
11,CCC(=O)c1ccc(OCC(=O)N(CC)CC2COc3ccccc3O2)cc1 (configuration not stated),inactive
12,CC(=O)Nc1ccc2nc(NC(=O)CS(=O)(=O)c3ccc(F)cc3)sc2c1,inactive
13,COc1ccc(NC(=O)CCC(=O)Nc2cc(OC)c(NC(=O)c3ccco3)cc2OC)c(OC)c1,inactive
14,COc1cc(NC(=O)CN(C)S(=O)(=O)c2ccc3nc(C)sc3c2)cc(OC)c1,inactive
15,CCCCn1c(SCC(=O)N2CCOCC2)nc2c1c(=O)n(C)c(=O)n2C,inactive
16,CSc1nnc(C2CCCN(CC(=O)Nc3ccccc3N3CCOCC3)C2)n1C(C)C (configuration not stated),inactive
17,Cc1cc2cc3n(c2nn1)N=C(Cl)CC3,inactive
18,CCOc1ccc(-c2n[nH]c(C)c2-c2ccccn2)c(O)c1,inactive
19,O=C(Nc1cc(F)ccc1F)c1ccc2c(=O)n3c(nc2c1)CCC3,inactive
20,COc1ccc(NC(=O)CC2C(=O)NC3CCCCC3N2C(=O)c2ccc(F)cc2)cc1 (configuration not stated),inactive
21,O=C(Nc1ccc(F)c([N+](=O)[O-])c1)C1CCCO1 (configuration not stated),inactive
22,CCOC(=O)c1[nH]cnc1C(=O)Nc1ccccc1C,inactive
23,O=C(c1ccccc1)N1CCN(C(=O)c2cc3nc(-c4ccccc4)cc(C(F)(F)F)n3n2)CC1,inactive

row,Structure (SMILES),outcome
1,O=S(=O)(Nc1ccccc1Br)c1cccs1,inactive
2,O=C(Nc1ccccc1C(=O)N1CCCCC1)c1ccco1,inactive
3,COc1cccc(N2CC(NS(=O)(=O)c3cccs3)CC2=O)c1 (configuration not stated),inactive
4,Cc1cn([C@H]2C[C@H](O)[C@@H](CNC(=O)[C@H](N)Cc3cccnc3)O2)c(=O)[nH]c1=O,inactive
5,COC(=O)c1cc(OCC(=O)NC2CCCc3ccccc32)cc(C(=O)OC)c1 (configuration not stated),inactive
6,O=C(Cc1ccccc1)NNC1CC(=O)N(c2ccc(Br)cc2)C1=O (configuration not stated),inactive
7,CCOC(=O)C1=C(c2ccccc2)NC(=S)NC1c1ccc(Cl)cc1 (configuration not stated),inactive
8,COc1ccc(-n2c(-c3ccc(Cl)cc3)n[nH]c2=S)c(OC)c1,inactive
9,COc1ccc(CC(=O)NC(C)CCc2ccccc2)cc1 (configuration not stated),inactive
10,C/C(CC(=O)NC(C)c1ccccc1)=N\NC(N)=S (configuration not stated),inactive
11,CN(C)c1ccc(C(=S)N2CCN(C(=S)Nc3ccc(Cl)cc3)CC2)cc1,inactive
12,CCCOc1ccc(/C=N/NC(=O)C2CC2)c(OCCC)c1,inactive
13,CCOC(=O)Cc1ncccc1C(=O)Nc1ccc(OC)cc1,inactive
14,COc1ccc(CN2C(=O)C(CC(=O)NCCCCc3ccccc3)CC(C(=O)N3CCOCC3)=C2C)cc1 (configuration not stated),inactive
15,CCOC(=O)c1c(NC(=O)COC(=O)c2ccc(S(=O)(=O)C(F)F)cc2)sc(C(=O)N(C)C)c1C,inactive
16,CC(=O)Nc1ccc(C(=O)NNC(=O)CCCCC(=O)NNC(=O)c2ccc(NC(C)=O)cc2)cc1,inactive
17,O=C(O)CC12CC3CC(C1)CC(n1ncc(NCc4ccc(F)cc4)c(Cl)c1=O)(C3)C2,inactive
18,CCOc1cc2c(Cl)ncnc2c(OCC)c1OCC,inactive
19,COc1ccc(N2CCN(C(=O)[C@@H](NC(=O)c3cc(OC)cc(OC)c3)C(C)C)CC2)cc1,inactive
20,O=C(NCCOc1ccccc1)c1ccccc1F,inactive
21,O=C(CSc1nnc(CN2CCCC2)n1-c1ccc(F)cc1)c1ccc2c(c1)OCO2,inactive
